Active and inactive are the calls of the source.
Experiments:
[1] = compounds binding Alexa647 anti-His antibody – biochemical, small-molecule microarray, 635 nm fluorescence, artefact control for SMM control protein annotation, primary screen (AID 1128); conditions: higher = more signal;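 note: score merges feature fluorescence with signal-to-noise for each printed compound spot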
[2] = system: Human papillomavirus type 1a E7 protein (residues 1-88); assay: HPV1a E7 small-molecule binders, primary screen, biochemical, small-molecule microarray, residues 1-88, 635 nm (AID 1129); conditions: small-molecule microarray binding, fluorescence 635 nm; higher = more signal
[3] = molecular target: Focal adhesion kinase 1 (Homo sapiens) (UniProt Q05397); assay: PTK2 protein binding on printed compound slides – biochemical, small-molecule microarray, 635/667 nm fluorescence, BSA, DTT, primary screen (AID 1130); conditions: 635 nm fluorescence, higher = more signal;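 note: composite of spot emission at 667 nm and signal to noise over triplicate slides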
Focal adhesion kinase 1 (Homo sapiens), sequence (Q05397 whole entry, looked up): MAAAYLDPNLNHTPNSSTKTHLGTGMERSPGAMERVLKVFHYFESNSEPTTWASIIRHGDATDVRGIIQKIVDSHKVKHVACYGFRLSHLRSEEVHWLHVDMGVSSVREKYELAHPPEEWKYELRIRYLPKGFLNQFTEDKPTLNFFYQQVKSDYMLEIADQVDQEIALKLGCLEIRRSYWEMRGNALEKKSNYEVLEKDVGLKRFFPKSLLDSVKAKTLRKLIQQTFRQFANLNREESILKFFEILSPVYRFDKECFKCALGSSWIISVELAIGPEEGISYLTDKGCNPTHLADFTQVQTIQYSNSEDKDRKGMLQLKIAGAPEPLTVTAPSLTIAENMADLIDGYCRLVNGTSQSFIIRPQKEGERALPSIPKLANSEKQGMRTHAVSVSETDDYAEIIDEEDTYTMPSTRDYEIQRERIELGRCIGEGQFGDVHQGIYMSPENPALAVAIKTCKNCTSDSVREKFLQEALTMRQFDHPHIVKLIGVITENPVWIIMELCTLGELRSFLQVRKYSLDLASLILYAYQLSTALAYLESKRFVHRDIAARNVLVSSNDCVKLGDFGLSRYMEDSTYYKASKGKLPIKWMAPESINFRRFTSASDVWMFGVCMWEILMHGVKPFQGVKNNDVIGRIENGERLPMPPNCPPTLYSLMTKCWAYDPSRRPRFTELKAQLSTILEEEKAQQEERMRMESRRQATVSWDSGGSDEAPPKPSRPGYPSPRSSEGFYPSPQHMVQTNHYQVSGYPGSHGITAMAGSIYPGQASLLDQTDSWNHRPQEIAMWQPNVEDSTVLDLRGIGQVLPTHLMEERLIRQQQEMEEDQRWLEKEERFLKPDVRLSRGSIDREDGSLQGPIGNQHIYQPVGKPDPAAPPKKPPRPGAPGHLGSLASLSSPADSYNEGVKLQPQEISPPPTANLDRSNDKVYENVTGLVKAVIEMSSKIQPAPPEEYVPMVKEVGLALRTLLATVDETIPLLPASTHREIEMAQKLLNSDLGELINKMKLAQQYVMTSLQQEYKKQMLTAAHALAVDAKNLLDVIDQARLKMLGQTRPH

[4] = system: Fibrinogen (Alexa647-labelled); assay: Alexa647-fibrinogen binding to printed small molecules – biochemical, small-molecule microarray, 635/667 nm fluorescence, artefact control for SMM control-protein annotation, profiling panel (AID 1131); conditions: fibrinogen-A647 binding fluorescence, higher = more signal;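 note: z-score merges 667 nm fluorescence with per-spot signal-to-noise over triplicate slides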
[5] = molecular target: Follistatin (Homo sapiens) (UniProt P19883); assay: FST protein binding to printed compounds – biochemical, small-molecule microarray, 635/667 nm fluorescence, primary screen (AID 1132); conditions: 635 nm fluorescence, higher = more signal
Follistatin (Homo sapiens), sequence (P19883 whole entry, looked up): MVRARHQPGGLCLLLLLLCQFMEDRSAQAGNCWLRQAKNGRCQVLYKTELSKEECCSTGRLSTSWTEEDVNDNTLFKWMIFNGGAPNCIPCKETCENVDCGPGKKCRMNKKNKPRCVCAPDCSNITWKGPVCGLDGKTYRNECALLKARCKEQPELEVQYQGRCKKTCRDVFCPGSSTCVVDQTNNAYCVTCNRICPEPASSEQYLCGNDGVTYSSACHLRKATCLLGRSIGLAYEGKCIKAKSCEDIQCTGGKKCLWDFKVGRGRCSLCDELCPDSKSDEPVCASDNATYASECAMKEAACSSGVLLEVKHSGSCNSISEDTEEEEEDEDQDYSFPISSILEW

[6] = molecular target: Fibroblast growth factor 2 (Homo sapiens) (UniProt P09038); assay: basic fibroblast growth factor binding to printed compounds – biochemical, small-molecule microarray, 635/667 nm fluorescence, primary screen (AID 1133); conditions: FGF2, fluorescence 635/667, higher = more signal
Fibroblast growth factor 2 (Homo sapiens), sequence (P09038 whole entry, looked up): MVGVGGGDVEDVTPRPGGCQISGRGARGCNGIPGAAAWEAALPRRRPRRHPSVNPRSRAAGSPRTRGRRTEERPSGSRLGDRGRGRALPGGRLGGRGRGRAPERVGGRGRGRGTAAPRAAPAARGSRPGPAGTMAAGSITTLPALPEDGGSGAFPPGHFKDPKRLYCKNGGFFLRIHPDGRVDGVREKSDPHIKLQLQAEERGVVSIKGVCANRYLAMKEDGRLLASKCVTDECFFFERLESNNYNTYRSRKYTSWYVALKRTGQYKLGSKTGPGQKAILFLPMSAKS

[7] = JC-1 mitochondrial potential readout, lung cancer cells – cell-based, A549, JC-1 fluorescence, basal, 24 h, 100 nL, profiling panel (AID 1138); conditions: higher = more signal;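 note: A549 lung adenocarcinoma cells under basal conditions with no added stimulus; test concentration not given here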
[8] = system: Lefty1; assay: Lefty1 protein binding to printed compounds – biochemical, small-molecule microarray, 635/667 nm fluorescence, primary screen (AID 1139); conditions: fluorescence 635/667, higher = more signal
[9] = system: wheat germ agglutinin (Triticum aestivum), Alexa647-labelled; assay: Alexa647-WGA lectin binding to printed small molecules – biochemical, small-molecule microarray, 635/667 nm fluorescence, artefact control for SMM control-protein annotation, profiling panel (AID 1140); conditions: WGA-A647 binding, 635 nm fluorescence, higher = more signal;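 note: score merges 667 nm feature emission with signal to noise over triplicate slides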
[10] = molecular target: Luciferin 4-monooxygenase (Photinus pyralis) (UniProt P08659); assay: inhibition of purified Photinus pyralis luciferase – biochemical, luminescence, purified enzyme, 2006 set, primary screen (AID 1141); conditions: purified firefly luciferase, SteadyGlo luminescence, 30 min; higher = more signal, called active from +8 up or from −8 down;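 note: cell-free assay with purified firefly luciferase at 100 ng per well in PBS; test concentration not given here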
Luciferin 4-monooxygenase (Photinus pyralis), sequence (P08659 whole entry, looked up): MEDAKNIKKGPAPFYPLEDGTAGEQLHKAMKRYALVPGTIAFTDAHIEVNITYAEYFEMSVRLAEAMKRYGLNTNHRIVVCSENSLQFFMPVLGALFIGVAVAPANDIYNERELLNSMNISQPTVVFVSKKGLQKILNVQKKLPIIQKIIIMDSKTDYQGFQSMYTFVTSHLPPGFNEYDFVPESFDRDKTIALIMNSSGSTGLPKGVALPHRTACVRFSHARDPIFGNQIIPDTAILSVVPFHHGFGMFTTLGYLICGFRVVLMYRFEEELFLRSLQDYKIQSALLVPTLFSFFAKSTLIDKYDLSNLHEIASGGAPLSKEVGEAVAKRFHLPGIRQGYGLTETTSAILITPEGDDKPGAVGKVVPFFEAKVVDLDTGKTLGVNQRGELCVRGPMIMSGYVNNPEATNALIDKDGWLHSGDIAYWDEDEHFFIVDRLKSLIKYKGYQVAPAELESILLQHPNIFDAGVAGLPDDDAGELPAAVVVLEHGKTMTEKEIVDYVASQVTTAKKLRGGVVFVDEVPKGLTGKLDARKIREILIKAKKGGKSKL

| Structure (SMILES) | composite z-score [1] | composite z-score [2] | composite z-score [3] | composite z-score [4] | composite z-score [5] | composite z-score [6] | z-score [7] | composite z-score [8] | composite z-score [9] | z-score [10] |
| --- | --- | --- | --- | --- | --- | --- | --- | --- | --- | --- |
| CC(=O)NCCCC[C@@H]1NC(=O)[C@@H]2C[C@H](C(=O)NCc3ccc(F)cc3)[C@H](c3cccc(OCCO)c3)N2C1=O | 1.6 | 0.308 | -0.135 | 0.371 | 1.3 | 1.7 | 1.25 | 0.115 | -0.087 | -0.425 (inactive) |
| O=C1OCC=C[C@H]2OC34C=CCN(Cc5ccccc5)C(=O)[C@H]3N(CCCCCO)C(=O)[C@@H]4[C@@H]12 (stereo not given in full) | -0.171 | -0.614 | 0.0672 | -0.736 | -1.14 | -1.24 | 0.0704 | -1.09 | -1.29 | -0.423 (inactive) |
| CC(C)[C@H]1NC(=O)[C@@]23C(=O)N[C@@H](Cc4ccccc4)C2[C@H](C)[C@@]2(C)O[C@H]2C3/C=C/C/C=C\CNC(=O)[C@H](C)NC1=O (stereo not given in full) | 0.661 | -0.983 | -0.67 | -0.908 | -0.412 | 0.862 | -0.134 | -0.62 | -1.03 | -0.0632 (inactive) |
| CO[C@H]1COC(=O)CC=C[C@@H](C)COC(=O)[C@@H](C)NC(=O)CC=C[C@@H]1C | -0.505 | -1.53 | -1.02 | -0.943 | 1.44 | 2.02 | 1.15 | 1.73 | -0.673 | -1.37 (inactive) |
| CC(C)[Si]1(C(C)C)OCc2cc(C3CC3)nc(-c3ccccc3)c21 | -1.42 | -0.722 | -0.294 | -0.742 | 0.441 | -0.5 | 0.325 | -0.165 | -0.625 | -0.525 (inactive) |
| COC(=O)c1c(CC[C@@H](CO)NC(=O)N[C@H](Cn2cc(-c3cncn3C)nn2)C(C)C)oc(C(C)=O)c1C(=O)OC | 1.15 | 0.722 | -0.205 | -0.0397 | 0.415 | 1.11 | -0.315 | 0.999 | -0.0889 | -0.263 (inactive) |
| CCCC[C@@H]1C[C@H]1[C@@H](NC(=O)c1cccs1)c1ccc(Cl)cc1 | -0.492 | -1.19 | -0.393 | -1.26 | -1.44 | -1.6 | -0.363 | -1.58 | -0.746 | 0.191 (inactive) |
| CCCC=C(CCC)[C@@H](NC(=O)c1ccccc1)c1ccccc1 | -0.697 | 0.3 | 1.04 | -0.602 | -0.536 | -0.846 | -1.52 | -0.614 | -0.677 | 0.0419 (inactive) |
| CC(C)=C1C(=O)C(c2ccccc2)=C2CN3C(=O)N(CCc4ccccc4)C(=O)[C@]3(Cc3ccccc3)[C@H]21 | 1.39 | -0.992 | 0.521 | -0.358 | -1.04 | -0.77 | 1.45 | -0.961 | -0.112 | 0.451 (inactive) |
| COCCOC(=O)N1C(=O)[C@@]2(c3cc(C#CC4=CCCCC4)ccc31)[C@H](C(=O)NC[C@H](O)c1ccccc1)[C@H]1C(=O)O[C@H](c3ccccc3)[C@H](c3ccccc3)N1[C@@H]2c1ccccc1OCCO | 0.69 | 1.17 | 0.985 | 0.943 | 1.34 | 0.825 | -1.49 | 1.09 | 1.09 | -0.855 (inactive) |
| CC(C)C[C@@H]1NC(=O)[C@H]2C[C@@H](C(=O)NCCCCCC[N+](C)(C)C)[C@@H](c3ccc(O)cc3)N2C1=O | 2.28 | -0.194 | -0.188 | -1.44 | 1.16 | 0.839 | -0.603 | 0.467 | 0.952 | 0.779 (inactive) |
| C#CCCCON=C1C[C@@H](O)[C@@H](O)[C@@H]2[C@@H]3C(=O)N(Cc4ccc5c(c4)OCO5)C(=O)[C@@H]3CC[C@H]12 | 0.833 | 0.57 | 0.168 | 0.573 | 1.03 | 0.4 | -0.421 | 1.59 | -0.142 | 0.975 (inactive) |
| O=[N+]([O-])c1ccc(C[n+]2ccc3ccc(O)cc3c2)o1 | 0.0131 | 0.275 | 0.326 | 0.596 | 1.04 | 0.227 | 1.25 | 0.392 | 1.12 | -2 (inactive) |
| [N-]=[N+]=NCc1ccccc1[C@H]1OC(c2ccc(OCCCO)cc2)=N[C@@]1(Cc1ccccc1N=[N+]=[N-])C(=O)NCc1ccccc1 | 0.859 | 1.18 | 0.636 | 0.82 | 1.03 | 0.299 | 0.623 | 0.0912 | 1 | -1.17 (inactive) |
| CO[C@H]1COC(=O)[C@H](C)NC(=O)CC=C[C@@H](C)[C@H](NS(=O)(=O)c2ccc(C)cc2)COC(=O)CC=C[C@@H]1C | -0.0701 | -0.64 | -0.522 | -1.3 | 1.28 | 0.708 | 0.507 | 1.35 | -0.955 | -0.217 (inactive) |

Source: PubChem BioAssay
